From PubChem BioAssay
Shown are actives, neighbours in structure and some others; about 5.2% of the full set was active somewhere.
PostGolgi ctrl: growth of the yeast control strain, post-Golgi counter-screen; AID 738; efflux-deficient yeast background strain, growth absorbance A615, 16 h; hit rate 5% among 98,000; inhibition, % at 10 µM
Calb biofilm kill: kills Candida albicans biofilms | C. albicans biofilm + clotrimazole, Alamar Blue | hit rate 0.14% among 85,000 | AID 834 | inhibition, % at 6 µM;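 active means inhibition above 20%; inactive means inhibition below 20%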;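 further: preformed 24 hr biofilms exposed to compound for 48 hr; 0% = biofilm without compound and 100% = blank killed by clotrimazole plus chlorhexidine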
EphB4 antag: EphB4-ephrin-B2 interaction antagonism. P54760. EphB4 LBD / TNYL-RAW-Alexa532 peptide, fluorescence polarization. inhibition, % at 7 µM. hit rate 0.15% among 97,000. AID 720;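 active means inhibition above the screen-wide mean inhibition plus 3 SD, cut at about 15% in these data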;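 further: 0% = DMSO wells and 100% = excess unlabeled TNYL-RAW peptide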
Target sequence (P54760 whole entry, looked up, the tested form may be a part): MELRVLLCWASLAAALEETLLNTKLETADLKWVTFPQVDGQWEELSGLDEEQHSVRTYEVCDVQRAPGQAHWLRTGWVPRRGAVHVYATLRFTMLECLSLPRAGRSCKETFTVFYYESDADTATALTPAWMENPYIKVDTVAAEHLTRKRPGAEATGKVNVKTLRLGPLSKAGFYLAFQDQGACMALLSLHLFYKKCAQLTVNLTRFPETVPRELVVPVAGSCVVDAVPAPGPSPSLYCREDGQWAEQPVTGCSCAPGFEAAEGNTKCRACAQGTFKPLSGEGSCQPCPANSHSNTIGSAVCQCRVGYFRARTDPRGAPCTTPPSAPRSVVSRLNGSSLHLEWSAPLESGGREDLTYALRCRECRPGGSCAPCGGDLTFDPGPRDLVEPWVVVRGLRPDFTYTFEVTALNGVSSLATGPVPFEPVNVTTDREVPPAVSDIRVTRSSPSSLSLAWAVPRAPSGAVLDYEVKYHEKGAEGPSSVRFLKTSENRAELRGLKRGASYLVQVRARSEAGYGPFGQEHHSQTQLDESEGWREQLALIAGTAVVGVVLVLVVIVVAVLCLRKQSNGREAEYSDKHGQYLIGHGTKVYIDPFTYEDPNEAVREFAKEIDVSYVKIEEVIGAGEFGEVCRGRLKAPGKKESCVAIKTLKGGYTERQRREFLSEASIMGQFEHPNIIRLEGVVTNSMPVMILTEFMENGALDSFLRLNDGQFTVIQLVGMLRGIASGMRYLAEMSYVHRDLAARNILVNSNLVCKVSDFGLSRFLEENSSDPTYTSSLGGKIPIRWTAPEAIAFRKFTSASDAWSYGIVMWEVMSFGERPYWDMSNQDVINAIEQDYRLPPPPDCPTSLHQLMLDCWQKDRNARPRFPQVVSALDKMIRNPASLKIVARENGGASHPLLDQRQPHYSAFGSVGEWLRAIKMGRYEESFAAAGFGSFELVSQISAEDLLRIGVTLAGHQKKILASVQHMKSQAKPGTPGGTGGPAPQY
PostGolgi yeast: growth inhibition of a yeast mutant, post-Golgi transport screen | post-Golgi transport phenotypic cell assay | inhibition, % at 10 µM | hit rate 0.9% among 98,000 | AID 739;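 further: yeast cells grown in 1536-well plates; yeast grown about 18 h at 30C before absorbance read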
* marks the source's active call; other numbers are inactive results. Unless noted, no stated cut-off is given here; in the data, active means inhibition above about 30%; inactive means the rest.

CCOC(=O)c1cc2cc(OC)ccc2nc1C was read as Calb biofilm kill 9 and EphB4 antag 4.
`CCCn1nnc(NC(=S)NC(=O)CC)n1` gave PostGolgi ctrl 5, EphB4 antag -1 and PostGolgi yeast -3.
CCc1nc(N(CC)CC)c2oc3ccccc3c2n1 was read as PostGolgi ctrl 36*, Calb biofilm kill 5, EphB4 antag 5 and PostGolgi yeast -6.
`O=C(CN1CCN(Cc2ccc(Cl)cc2)C1=O)NCCN1CCCC1` gave Calb biofilm kill 20.
CC12CCC(C(=O)NCc3ccc4c(c3)OCO4)(OC1=O)C2(C)C (stereo not drawn) was read as PostGolgi ctrl 33*, Calb biofilm kill 4, EphB4 antag 5 and PostGolgi yeast 10.
For COc1ccccc1NC(=O)c1nn(C)cc1Br the results were PostGolgi ctrl 36*, Calb biofilm kill 7, EphB4 antag 3 and PostGolgi yeast -6.
CN(C1CCCCC1)S(=O)(=O)c1ccc(NC(=O)C2CCCCC2C(=O)O)cc1 (stereo not drawn) was read as PostGolgi ctrl 33*, Calb biofilm kill 7, EphB4 antag -1 and PostGolgi yeast -6.
`CCCn1nnnc1NC(=O)c1ccc(C)cc1Cl` gave PostGolgi ctrl 5, EphB4 antag -5 and PostGolgi yeast 6.
`O=C(NCc1ccc2c(c1)OCO2)c1ccc(CS(=O)(=O)c2cccc(C(F)(F)F)c2)o1` gave PostGolgi ctrl 27, EphB4 antag 3 and PostGolgi yeast 96*.
COc1ccccc1NC(=O)c1ccc(Br)o1 was read as PostGolgi ctrl -2, Calb biofilm kill 8, EphB4 antag -2 and PostGolgi yeast -3.
Cc1noc(C)c1COc1ccc(C(=O)OCc2nnc(-c3ccc(Cl)cc3)o2)cc1 was read as PostGolgi ctrl 12, Calb biofilm kill 1, EphB4 antag -5 and PostGolgi yeast 21.
For NC(=O)c1c(NC(=O)CN2CCCC2)sc2c1CCCC2 the results were PostGolgi ctrl -12, Calb biofilm kill 8, EphB4 antag 0 and PostGolgi yeast 0.
`CC(=O)c1c(C)[nH]c(C(=O)OCCCCN2C(=O)c3ccccc3C2=O)c1C` gave PostGolgi ctrl 11, Calb biofilm kill -2, EphB4 antag -3 and PostGolgi yeast 6.
For Cc1ccc(/C=C/C2=NN(Cc3ccccc3Cl)C(=O)CC2)cc1 the results were PostGolgi ctrl 41*, Calb biofilm kill 6, EphB4 antag -2 and PostGolgi yeast -1.
Cc1sc2nc(SCC(=O)c3cc(C)n(CC4CCCO4)c3C)n(C(C)C)c(=O)c2c1C (stereo not drawn) was read as PostGolgi ctrl 30*, Calb biofilm kill 7, EphB4 antag -7 and PostGolgi yeast -4.
For CCc1nc(SCC(=O)N2CCN(c3ccccc3)CC2)c2oc3ccccc3c2n1 the results were PostGolgi ctrl 33*, EphB4 antag -6 and PostGolgi yeast -3.
For CN(C)S(=O)(=O)c1ccc(NC(=O)c2c(F)cccc2Cl)cc1 the results were PostGolgi ctrl 15, Calb biofilm kill 8, EphB4 antag 3 and PostGolgi yeast 13.
Screening CCCn1c(=O)c2ccccc2n2c(SCC(=O)NCc3cccs3)nnc12 returned PostGolgi ctrl 40*, Calb biofilm kill 4, EphB4 antag 4 and PostGolgi yeast -1.
Screening CC(NC(=O)C1(C)CC1(Br)Br)C(C)(C)C (stereo not drawn) returned PostGolgi ctrl 26, EphB4 antag -4 and PostGolgi yeast 2.
For Cc1cc(C)n2[nH]c(=O)c(N=Nc3cccc(Cl)c3)c2n1 the results were PostGolgi ctrl 39*, EphB4 antag 4 and PostGolgi yeast -6.
`CSc1ccc(S(=O)(=O)NC2CCCCCC2)cc1` gave PostGolgi ctrl 70*, Calb biofilm kill 8, EphB4 antag -11 and PostGolgi yeast -9.
For CCCn1c(=O)c2ccccc2n2c(SCc3c(C(=O)OCC)oc4ccccc34)nnc12 the results were PostGolgi ctrl 51*, EphB4 antag -13 and PostGolgi yeast 22.
Screening COC(=O)c1ccc2c(c1)N(Cc1cc(C)ccc1C)C(=O)c1ccccc1S2=O (stereo not drawn) returned Calb biofilm kill 0.
For COc1cccc(NC(=O)c2cccc(OC)c2OC)c1 the results were PostGolgi ctrl 48*, Calb biofilm kill 4, EphB4 antag 1 and PostGolgi yeast -9.
For O=C(NCc1ccco1)c1cccc(-c2nnc(-c3ccccc3)o2)c1 the results were PostGolgi ctrl 8, Calb biofilm kill 7, EphB4 antag 12 and PostGolgi yeast -9.
